Measurements taken from PubChem BioAssay (NCATS).
For part of these data: Measured potencies and affinities stand elsewhere. Activity calls are given as the source filed them. No rule for the calls is given here.

Assays:
[1] = Ebola virus entry assay, green fluorescence channel
[2] = Ebola virus entry assay, green channel fluorescence
[3] = Ebola virus entry assay, reporter ratio channel; AC50: Channel type: primary unless noted; outcome: Channel type: primary unless noted
[4] = Ebola virus entry assay, blue channel (ratio component)

Measured: efficacy
For efficacy in this document: 0% is about no effect.

COP(=O)(OC)OC(c1ccc(Cl)cc1)P(=O)(OC)OC (stereo not given)
inactive: [1] -15.4% | [2] | [3] | [4]

C/C(=N\O)[C@@H](C)NCC(C)(C)CN[C@H](C)/C(C)=N/O
inactive: [1] -29.3% | [2] | [3] | [4]

CCCC(O)C(CC)CO (stereo not given)
inactive: [1] 14.1% | [2] | [3] | [4]

Cc1c(C(=O)O)c(O)cc2c1C(=O)c1c(O)c([C@@H]3O[C@H](CO)[C@@H](O)[C@H](O)[C@H]3O)c(O)c(O)c1C2=O
inactive: [1] -19.5% | [2] | [3] | [4]

CCCCCC(C)N (stereo not given)
inactive: [1] -23% | [2] | [3] | [4]

COc1ccc(O)cc1
inactive: [1] 18.3% | [2] | [3] | [4]

O=C(O)CCCC[P+](c1ccccc1)(c1ccccc1)c1ccccc1
inactive: [1] 19.9% | [2] | [3] | [4]

C[C@]12CC[C@H]3[C@@H](CCC4=CC(=O)CC[C@@H]43)[C@@H]1CC[C@@H]2OC(=O)CCC1CCCCC1
inactive: [1] -18.4% | [2] | [3] | [4]

NCCc1ccn[nH]1
inactive: [1] 19.8% | [2] | [3] | [4]

O=C(OCc1ccccc1)c1ccccc1
inactive: [1] -23.2% | [2] | [3] | [4]

CCCCCN(CCCOC)C(=O)C(CCC(=O)O)NC(=O)c1ccc(Cl)c(Cl)c1 (stereo not given)
inactive: [1] -27.8% | [2] | [3] | [4]

Cc1cc(=O)[nH]c(=S)[nH]1
inactive: [1] -11.2% | [2] | [3] | [4]

CCN(CC)CCNC(=O)COc1ccc(OC)cc1
inactive: [1] 11.4% | [2] | [3] | [4]

O=C(N/N=C/c1ccc([N+](=O)[O-])o1)c1ccc(O)cc1
inactive: [1] 14.6% | [2] | [3] | [4]

Cc1c(C(C)C)c(=O)n(-c2ccccc2)n1C
inactive: [1] 14.2% | [2] | [3] | [4]

CO/N=C(/C(=O)N[C@@H]1C(=O)N2C(C(=O)OCOC(=O)C(C)(C)C)=C(C)CS[C@H]12)c1csc(N)n1
inactive: [1] -17.1% | [2] | [3] | [4]

CC(=O)OCC(=O)[C@@]1(O)CC[C@H]2[C@@H]3CCC4=CC(=O)C=C[C@]4(C)[C@@]3(F)[C@@H](O)C[C@@]21C
inactive: [1] 26.4% | [2] | [3] | [4]

COc1c2occc2c(OC)c2c(=O)cc(C)oc12
inactive: [1] 13.6% | [2] | [3] | [4]

COc1cc(C=O)ccc1O
inactive: [1] -12.7% | [2] | [3] | [4]

CC(=O)OC(C)OC(=O)C(C)c1ccc(-c2ccccc2)c(F)c1 (stereo not given)
inactive: [1] -16.8% | [2] | [3] | [4]

O=C(O)COc1nn(Cc2ccccc2)c2ccccc12
inactive: [1] -8.45% | [2] | [3] | [4]

CC(=O)NS(=O)(=O)c1ccc(N)cc1
inactive: [1] 10.9% | [2] | [3] | [4]

CCCCCCCCCCCCCCCCCCO
inactive: [1] -11.3% | [2] | [3] | [4]

NC[C@H]1O[C@H](O[C@H]2[C@H](O[C@@H]3O[C@H](CO)[C@@H](O)[C@H]3O)C(O)[C@H](N)C[C@@H]2N)[C@H](N)[C@@H](O)[C@@H]1O (stereo not given in full)
inactive: [1] -16% | [2] | [3] | [4]

Nc1cc(C(Cl)=C(Cl)Cl)c(S(N)(=O)=O)cc1S(N)(=O)=O
inactive: [1] -15.2% | [2] | [3] | [4]

Cc1ccc(S(=O)(=O)NC(=O)NC2CCCCC2)cc1
inactive: [1] -18.8% | [2] | [3] | [4]

O=C(NCN1CCOCC1)c1cnccn1
inactive: [1] 22.2% | [2] | [3] | [4]

CC(C)=CCC[C@@](C)(O)[C@H]1CC=C(C)CC1
inactive: [1] -15.6% | [2] | [3] | [4]

CC(C)=CCC1C(=O)N(c2ccccc2)N(c2ccccc2)C1=O
inactive: [1] -18% | [2] | [3] | [4]

OCc1cccnc1
inactive: [1] -9.44% | [2] | [3] | [4]

COc1cnc(NS(=O)(=O)c2ccc(N)cc2)nc1
inactive: [1] -24.4% | [2] | [3] | [4]

O=C(O)Cc1sc(-c2ccccc2)nc1-c1ccc(Cl)cc1
inactive: [1] -17.4% | [2] | [3] | [4]

CC1(C)O[C@@H]2C[C@H]3[C@@H]4C[C@H](F)C5=CC(=O)C=C[C@]5(C)[C@@]4(F)[C@@H](O)C[C@]3(C)[C@]2(C(=O)CO)O1
inactive: [1] 10.5% | [2] | [3] | [4]

COC(=O)/C=C(/C)N
inactive: [1] 22.1% | [2] | [3] | [4]

C#C[C@]1(O)CC[C@H]2[C@@H]3CCC4=CC(=O)CC[C@@H]4[C@H]3CC[C@@]21CC
inactive: [1] 10.4% | [2] | [3] | [4]

Cc1scc2c1N(C(=O)CN1CCN(C)CC1)c1ccccc1NC2=O
inactive: [1] 20.4% | [2] | [3] | [4]

OC1(c2ccc(Cl)cc2)CCNCC1
inactive: [1] 19.8% | [2] | [3] | [4]

COc1cc2c(Nc3ccc(Br)cc3F)ncnc2cc1OCC1CCN(C)CC1
inactive: [1] 16.7% | [2] | [3] | [4]

CN(CC1(C)CCCO1)S(=O)(=O)c1ccc(Cl)c(S(N)(=O)=O)c1 (stereo not given)
inactive: [1] -11% | [2] | [3] | [4]

CC1CN(c2cc3c(cc2F)c(=O)c(C(=O)O)cn3-c2ccc(F)cc2F)CCN1 (stereo not given)
inactive: [1] 9.66% | [2] | [3] | [4]

N#C[C@H]1C[C@H]2C[C@@H]2N1C(=O)[C@@H](N)C12CC3CC(CC(O)(C3)C1)C2
inactive: [1] -19.1% | [2] | [3] | [4]

O=C(O)CCCCC(=O)O
inactive: [1] -12.4% | [2] | [3] | [4]

O=c1cc[nH]c(=S)[nH]1
inactive: [1] 12.4% | [2] | [3] | [4]

CC[C@]12CCCN3CCc4c(n(c5ccccc45)[C@@](O)(C(=O)OC)C1)[C@@H]32
inactive: [1] -18% | [2] | [3] | [4]

CC(=O)N[C@@H](CC(C)C)C(=O)O
inactive: [1] -14.4% | [2] | [3] | [4]

CC(C)(C)NCC(O)COc1cccc2c1C[C@H](O)[C@H](O)C2 (stereo not given in full)
inactive: [1] 21.3% | [2] | [3] | [4]

COc1cc(C)c(Cc2cnc(N)nc2N)cc1OC
inactive: [1] -5.94% | [2] | [3] | [4]

CCn1ccc(NS(=O)(=O)c2ccc(N)cc2)nc1=O
inactive: [1] -11.6% | [2] | [3] | [4]

CCOc1ccc(NC(=O)CC(C)O)cc1 (stereo not given)
inactive: [1] 16.1% | [2] | [3] | [4]

NCCNCCNCCN
inactive: [1] 15% | [2] | [3] | [4]

CNC[C@H](O)c1cccc(O)c1
inactive: [1] -23.9% | [2] | [3] | [4]

CC(=O)O[C@@H]1C(=O)O[C@@H]2[C@H]1OC(=O)[C@@H]2OC(C)=O
inactive: [1] -16.6% | [2] | [3] | [4]

CCCCCCCCCCCCCCCC(=O)NCCO
inactive: [1] 20.8% | [2] | [3] | [4]

Oc1ccccc1-c1nnco1
inactive: [1] 7.99% | [2] | [3] | [4]

CC(O)CCCCn1c(=O)c2c(ncn2C)n(C)c1=O (stereo not given)
inactive: [1] 23.8% | [2] | [3] | [4]

CCC(C)C(C)(COC(N)=O)COC(N)=O (stereo not given)
inactive: [1] 12.3% | [2] | [3] | [4]

COC(=O)c1cc(Cl)ccc1NS(=O)(=O)C(F)(F)F
inactive: [1] -9.07% | [2] | [3] | [4]

C[C@@H](CN1CC(=O)NC(=O)C1)N1CC(=O)NC(=O)C1
inactive: [1] 17.9% | [2] | [3] | [4]

COc1cc(C(=O)N2CCOCC2)cc(OC)c1OC
inactive: [1] -19.5% | [2] | [3] | [4]

O=C(CS(=O)Cc1ccco1)NC/C=C\COc1cc(CN2CCCCC2)ccn1 (stereo not given)
inactive: [1] 29.8% | [2] | [3] | [4]
